Only some compounds are listed: those with a hit (about 4.8% of all), similar ones and a draw of the others.
AI-2 QS mod: Vibrio harveyi AI-2 quorum sensing modulators, primary screen, JMH597 strain, luminescence/OD600 ratio. Vibrio harveyi JMH597 AI-2 luminescence/OD600 ratio, 9 h; hits give low values; strain lacks LuxN and CqsS sensors; 0 = neutral-control median. activity change, % at 7.5 µM. 300,000 tested, 0.4% active. AID 2094, 2009; in the data active = activity change below about -75%, passing the limit was not always enough; inconclusive = no clear call, values can overlap the other calls;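 note: luminescence divided by OD600 gain over 9 h not by final OD600 alone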
ALR H2O2 inh: inhibitors of human ALR sulfhydryl oxidase, primary screen, biochemical, H2O2 detection, HRP-luminol luminescence, single point. purified ALR, DTT oxidation. inhibition, % (test concentration not listed). 290,000 tested, 3.8% active. AID 485317, 2010. FAD-linked sulfhydryl oxidase ALR (Homo sapiens), P55789;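 active = mean replicate inhibition above about 79%, with every replicate also reaching it, limit read from the data; inconclusive = only one of the two criteria met; inactive = mean below limit and not every replicate reaching it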
Target sequence (P55789 whole entry, looked up): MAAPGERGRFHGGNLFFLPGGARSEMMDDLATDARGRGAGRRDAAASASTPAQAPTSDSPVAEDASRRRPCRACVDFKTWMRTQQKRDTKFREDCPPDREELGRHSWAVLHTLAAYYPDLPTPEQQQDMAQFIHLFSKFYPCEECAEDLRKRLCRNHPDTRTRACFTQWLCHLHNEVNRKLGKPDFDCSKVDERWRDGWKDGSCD
HIF act: HIF pathway transcriptional activators, primary screen, cell-based, U2OS HRE-luciferase, luminescence; U2OS HRE-luciferase reporter; normalized: DMSO 0%, desferrioxamine 100%; activation, % at 7.5 µM (by protocol); 300,000 tested, 0.32% active;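 active = mean activation of at least 10% of the iron chelator positive control signal, with at least half of replicates also reaching 10%; inconclusive = mean and replicate majority disagree about reaching 10%; inactive = mean and most replicates under 10%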
Mot1-301 SUMO: yeast Mot1-301 growth rescue at high temperature, primary screen, SUMOylation pathway inhibitor project, S. cerevisiae, ATP luminescence, 38.5C | S. cerevisiae Mot1-301 growth rescue; percent above DMSO median, 100 means doubled | 320,000 tested, 1% active | growth rescue, % at 18.8 µM;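 active = every valid replicate shows activation above 250% relative to neutral control wells; inactive = the rest, any valid replicate at or below 250%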;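 note: OY570 slx delta 5 strain wells were the positive control but not used for scaling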
The depositor's hits bear a star; u = inconclusive; x = no result given.

SMILES	AI-2 QS mod	ALR H2O2 inh	HIF act	Mot1-301 SUMO
CSc1ccc(CC(=O)N2CCC(n3nccc3NC(=O)C3CC3)CC2)cc1	6	-10	2	21
O=C(CCN1CCOCC1)NC1CCCN(Cc2ccccc2F)C1 (stereo unspecified)	1	1	0	-2
CCOc1ccccc1NC(=O)CSc1ncnc2c1oc1ccccc12	28	-1	69*	-2
CCOC(=O)c1c(C)[nH]c(C(=O)N/N=C\c2ccccc2O)c1C	14	-30	57*	-3
CC(C)c1ccc(NC2CCCN(C(=O)c3n[nH]c4c3CCC4)C2)cc1 (stereo unspecified)	-3	99*	-1	-5
C[C@H](CO)N1C[C@H](C)[C@@H](CN(C)S(=O)(=O)c2cccs2)Oc2c(NS(=O)(=O)c3ccccc3)cccc2C1=O	x	-13	x	7
COc1ccc(N2C(=O)CC(Nc3ccc(C)cc3)C2=O)cc1 (stereo unspecified)	-5	-14	0	x
CCCCN1C(=O)C2Cc3c([nH]c4ccccc34)CN2C1=S (stereo unspecified)	-1	89*	1	-10
CCN(CC)S(=O)(=O)c1cccc(C(=O)N/N=C/c2cc(OC)c(O)c(OC)c2)c1	16	99*	0	1
c1ccc(Nc2ccnc(Nc3ccccc3)n2)cc1	12	96*	3	13
O=[N+]([O-])c1ccc(Cl)c(/C=N/n2c(COc3ccccc3)n[nH]c2=S)c1	23	96*	-1	8
Cc1nc(C)c(-c2csc(Nc3cccnc3)n2)s1	5	89*	1	-6
COc1ccccc1-c1cc(C(=O)NC2CCCC2)no1	14	-2	2	13
CCOC(=O)C(=CNc1ccc(NC2=NCC(C)S2)cc1)C(=O)OCC (stereo unspecified)	24	-15	17*	-10
O=C(CN(C(=O)c1csnn1)c1ccccc1C(F)(F)F)NC1CCCCC1	28	0	0	27
CCOc1ccc(NC(=S)NC(C)C(c2ccccc2)N2CCN(C)CC2)cc1 (stereo unspecified)	17	-10	-1	-7
COc1ccc(/C=N\Nc2ccc([N+](=O)[O-])cc2[N+](=O)[O-])c(C(=O)O)c1OC	22	98*	1	8
Oc1ccc2c(c1)oc1cc(O)ccc12	-3	99*	1	138
Cc1cccc(C(=O)Nc2nnc(-c3cccnc3)o2)c1	37	6	0	11
C=CCN(C(=O)CNC(=O)c1ccco1)C(C(=O)NC1CCCCC1)c1ccc(F)cc1 (stereo unspecified)	1	-4	0	x
O=C(COC(=O)Cc1ccc(S(=O)(=O)N2CCCCC2)s1)Nc1ccc2c(c1)OCO2	31	0	25*	-7
CCCCCCc1c(C)c2ccc(OCC(=O)N[C@@H](Cc3ccccc3)C(=O)O)cc2oc1=O	1	97*	0	522*
CCC(C)n1c(=O)c2sccc2n2c(CCCC(=O)N3CCC(C(N)=O)CC3)nnc12 (stereo unspecified)	7	-2	0	9
Cc1ccc(C(=O)Nc2ccccc2C(=O)Nc2ccccn2)cc1Cl	23	-5	-4	310
O=C(Cc1ccccc1[N+](=O)[O-])OCc1cccc([N+](=O)[O-])c1	-4	x	1	-5
SMILES	AI-2 QS mod	ALR H2O2 inh	HIF act	Mot1-301 SUMO
O=c1cc(CN2CCN(S(=O)(=O)c3ccccc3)CC2)nc2sccn12	-1	-1	0	6
COc1ccc(OC)c(NC(=O)c2ccc3c(c2)C(=O)N(CC2CCCO2)C3=O)c1 (stereo unspecified)	16	-4	0	-3
COc1ccc(Nc2nc(N3CCN(S(=O)(=O)N(C)C)CC3)nc3ccccc23)cc1	-6	9	1	-9
Cc1cccc(-n2c(O)c(C=Nc3ccc(O)cc3)c3ccccc3c2=O)n1	9	99*	-1	370
CC(=O)c1cccc(NCC(=O)Nc2cc(S(=O)(=O)N3CCCCC3)ccc2C)c1	24	3	0	4
CCN(C(=O)CSc1ccc2c(c1)OCCO2)C1CCS(=O)(=O)C1 (stereo unspecified)	30	92*	0	-8
COc1cccc(OC)c1C(=O)NC(=O)Oc1c(F)cccc1F	8	-16	0	99
COc1cc(/C=N/N(C)c2ccccc2)ccc1O	0	99*	5	16
O=C(Nn1cnnc1)c1ccc(Cl)c([N+](=O)[O-])c1	18	x	0	-6
CC1CN(S(=O)(=O)c2ccc(C(=O)N3CCc4ccccc43)cc2)CC(C)O1 (stereo unspecified)	x	43	x	-14
CC(C)c1ccc(-c2nnc(SCC(=O)NC3CC3)n2C)cc1	6	-1	0	9
CN1CCC2(CC1)N=C(c1ccc(F)cc1)C(=S)N2C(=O)c1ccc(C(C)(C)C)cc1	38	69	191*	1
O=C(NNC(=O)c1cc(-c2ccc(Cl)cc2)nc2ccccc12)c1csc(N2CCOCC2)n1	25	5	0	55
CC[n+]1c(-c2ccccc2)csc1Nc1c(C)n(C)n(-c2ccccc2)c1=O	10	99*	-1	-5
Cc1c(Cl)c([N+](=O)[O-])nn1CC(=O)N1CCCC1	18	-5	0	-18
CCCN1CCN(C(=O)c2ccc(F)c(S(=O)(=O)N3CCOCC3)c2)CC1	x	0	x	-3
O=C1CSC(c2ccccc2[N+](=O)[O-])N1c1ccc(O)cc1 (stereo unspecified)	30	-16	0	12
C(=N\Nc1nc2ccccc2[nH]1)/c1cccs1	13	99*	2	0
Cc1cc(O)ccc1NS(=O)(=O)c1ccc2c3c(cccc13)C(=O)N2	0	99*	0	-5
O=C1CSC(c2ccccc2[N+](=O)[O-])N1c1cccc(F)c1 (stereo unspecified)	24	99*	0	10
COc1ccc(-c2nc(CS(=O)(=O)CC(=O)NC3CCCCCC3)c(C)o2)cc1	7	99*	-1	-15
Cc1cc(NS(=O)(=O)c2ccc(NC(=O)c3oc4ccccc4c3C)cc2)no1	19	98*	0	-17
CC1CCCC(NC(=O)c2cccc(S(=O)(=O)N3CCCCC3)c2)C1C (stereo unspecified)	3	-10	0	-11
CCc1cccc(NC(=O)CSCc2nc3sc(C)c(C)c3c(=O)[nH]2)c1	x	0	x	2
CCC(Oc1ccccc1)C(=O)Nc1nnc(C)s1 (stereo unspecified)	26	-10	0	35
SMILES	AI-2 QS mod	ALR H2O2 inh	HIF act	Mot1-301 SUMO
c1ccc(-c2sc3ccccc3c2-c2ccc(OCCN3CCOCC3)cc2)cc1	x	-4	x	407*
c1ccc(CCCN2CCOCC2)cc1	21	2	-1	17
COc1cc(/C=N/NC(=O)c2cccc(NC(=O)c3ccccc3C)c2)ccc1O	17	95*	0	7
CCCn1c(=O)[nH]c(=O)c2c1nc(-c1ccc(C#N)cc1)n2CCOC	7	-1	0	4
CC(=O)Nc1ccc(C(=O)OCC(=O)N2CCN(C(=O)c3ccco3)CC2)cc1	x	-1	x	-3
CCN(CC(=O)Nc1cc(Cl)ccc1C)C(=O)CCOc1ccccc1C	9	4	0	-18
CN(C)CCn1c2c(c(SCC(=O)Nc3nccs3)nc1=O)CCCC2	13	96*	0	-6
COc1ccc(C)cc1NC(=O)c1cc2c(CO)cnc(C)c2oc1=N	7	86*	x	-15
COc1ccc(/C=C2/SC(=S)N(CC(=O)O)C2=O)cc1OCc1ccc(Cl)cc1	21	88*	5	150

Compound activity (PubChem BioAssay)
